Screening data as filed in PubChem BioAssay.
AmpC inh no detg: blocks E. coli AmpC beta-lactamase in detergent-free assay. P00811. AmpC nitrocefin hydrolysis, absorbance 480 nm, 0.0001% Triton. Potency, µM (titrated, usually from 57.1 µM), inactives show at the top dose activity change, negative = inhibition, hits mostly inhibitors. actives 0.52% (n = 330,000);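 also: plate controls were no compound for no effect and no enzyme for full effect; nearly all actives have a fitted effect of over 20% in size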
Target sequence (P00811 whole entry, looked up): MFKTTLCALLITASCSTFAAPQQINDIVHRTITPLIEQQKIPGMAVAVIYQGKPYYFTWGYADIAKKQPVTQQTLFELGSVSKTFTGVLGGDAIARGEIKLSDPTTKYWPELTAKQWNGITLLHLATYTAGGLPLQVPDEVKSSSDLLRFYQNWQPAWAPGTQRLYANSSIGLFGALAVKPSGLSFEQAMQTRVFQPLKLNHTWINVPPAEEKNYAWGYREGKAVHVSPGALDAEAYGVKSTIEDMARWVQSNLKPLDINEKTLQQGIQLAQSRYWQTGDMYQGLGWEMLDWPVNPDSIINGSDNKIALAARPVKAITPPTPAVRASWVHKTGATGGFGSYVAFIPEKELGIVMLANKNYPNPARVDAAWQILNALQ
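20 mM phosphate pH 7.0 + 0.01% (detergent screen) or 0.0001% Triton X-100; 5.3 nM AmpC reagent; cpd preinc 15 min RT; nitrocefin (800 uM stock) to start; A480 q20 s × 4 min; Activity was normalised to no-enzyme and no-compound control wells.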
Sm TGR block: S. mansoni TGR enzyme inhibition | AID 485364 | Potency, µM (top dose mostly 114 µM), without a hit: at the highest dose activity change, negative = inhibition, usual class: inhibitors | purified TGR, DTNB reduction, TNB absorbance 405 nm | actives 3% (n = 360,000); also: % is scaled to controls: 0 for no effect and ±100 for the full control effect; nearly all actives have a fitted effect of over 60% in size
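First, TGR (20 nM dispensed) and NADPH were mixed with compound. Second, a 15 min room-temperature incubation followed. Third, further NADPH and then DTNB were added to start the reaction. Finally, TNB absorbance was monitored kinetically.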
SARS PLP yeast: inhibitors of SARS-CoV papain-like protease in yeast. S. cerevisiae expressing SARS-CoV PLpro, growth rescue. Potency, µM (top dose mostly 32.9 µM), for inactives: at the highest dose activity, positive = growth rescue, actives largely listed as activators. actives 0.19% (n = 330,000). AID 485353; calls by dose curve; also: 0% is about no effect; nearly all actives have a fitted effect of over 55% in size
Pf growth 96h: P. falciparum growth inhibition at 96 hour, primary screen for plastid delayed-death inhibitors; actives 6.9% (n = 320,000); AID 504834; Potency, µM (doses to about 28.7 µM), inactives show top-dose activity change, negative = inhibition, actives largely listed as inhibitors; P. falciparum luciferase reporter growth, 96 h; also: % is scaled to controls: 0 for no effect and ±100 for the full control effect
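Two-generation exposure (96 h) targets delayed-death phenotype. Reporter parasites carrying integrated firefly luciferase, in red cells at 2% hematocrit and 0.05% parasitemia final, kept at 37 C, 5% CO2; luminescence loss indicates inhibition.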
Pf growth 48h: P. falciparum growth inhibition at 48 hours (one generation). P. falciparum luciferase growth in erythrocytes, 48 h. Potency, µM (series often up to 28.7 µM), without a hit: top-dose activity change, negative = inhibition, most hits filed as inhibitors. actives 5.9% (n = 310,000). AID 504832; also: % is scaled to controls: 0 for no effect and ±100 for the full control effect
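Firefly luciferase activity from engineered P. falciparum reports growth; inhibitors lower the luminescent signal. Cultures contained 2% hematocrit erythrocytes at 0.1% final parasitemia.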
AmpC detergent: AmpC beta-lactamase inhibition with detergent present; AmpC hydrolysis of nitrocefin, absorbance 480 nm, 0.01% Triton; Potency, µM (top dose mostly 114 µM), for the others: at the highest dose activity change, negative = inhibition, usual class: inhibitors; actives 0.041% (n = 370,000);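 also: 0% = no-compound wells and -100% = no-enzyme wells; nearly all actives have a fitted effect of over 25% in size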
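AmpC (5.3 nM in the dispensed reagent) in 20 mM phosphate pH 7.0 with 0.01% (detergent screen) or 0.0001% Triton X-100 was preincubated with compounds for 15 min at room temperature. Nitrocefin was then added from an 800 uM solution, and hydrolysis was followed at 480 nm.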
The depositor's hits bear a star; ? = inconclusive; / = no result given; [ ] = dose if it differs, or a comment. Hits are enriched below; roughly 12% of the tested compounds scored in any of these assays. Unless noted, calls follow the shape of the dose curve; as a rule, active = well fitted curve in the direction sought with a large enough effect; inconclusive = small, poorly fitted or top-dose-only effect, or another doubt; inactive = no such curve, though single readings can be large; an effect the other way counts as inactive or inconclusive. Potency is read from the fitted curve at half-maximal effect.

SMILES	AmpC inh no detg	Sm TGR block	SARS PLP yeast	Pf growth 96h	Pf growth 48h	AmpC detergent
COc1ccccc1N1C(=O)CC(N2CCN(c3ccc([N+](=O)[O-])cc3)CC2)C1=O (stereo not drawn)	65%	40µM*	-2%	37%	-2%	-1%
Fc1cccc(NC(=S)Nc2cccnc2)c1	-10%[2.29 µM]	18µM*	-1%	41%	0%	2%
CCCCNC(=O)c1cccc(S(=O)(=O)N2CC3(C)CC2CC(C)(C)C3)c1 (stereo not drawn)	2%	-11%	-5%	12µM*	?	?
C/C(=N\O)C(=O)C(CN1CCCCC1)CN1CCCCC1	-7%	1.8µM*	1%	-10%	12%	4%
CCOc1ccc(NC(=O)COc2ccc(C(=O)NC(C)c3ccc(S(N)(=O)=O)cc3)cc2OC)cc1 (stereo not drawn)	-20%	5%	/	?	12µM*	-10%
Clc1nc(N2CCOCC2)ncc1Br	-19%	-6%	0%	1.9µM*	2.6µM*	6%
Cc1ccc(C2Nc3ccccc3C(=O)N2Cc2ccco2)cc1 (stereo not drawn)	-45%	-28%	3%	15µM*	?	-6%
Cc1cc(C)c(S(=O)(=O)Cc2ccccc2)c(OC(C)C)n1	3%	-1%	-3%	10µM*	?	6%
Cc1cccc(OCC(=O)Nc2ccc(OCc3cc(=O)n4cc(C)ccc4n3)cc2)c1	/	4%	/	/	/	15%
CCCCOc1ccc(S(=O)(=O)Nc2ccc(-c3ccc(N4CCC(C)CC4)nn3)cc2)cc1	/	-1%	/	/	/	30%
CCOC(=O)[C@H]1[C@H]2COc3ccc(Br)cc3[C@@H]2N2C(=O)CN(Cc3ccc(OC)cc3)C(=O)[C@@]12C	156%	-9%	-1%	?	7.4µM*	-9%
Cc1ccc(-c2cc(NC(=O)C(C)Oc3ccc(C)c(C)c3)on2)cc1 (stereo not drawn)	/	12%	/	/	/	16%
Cc1c(NC(=O)OC(C)C)sc(=S)n1C	-17%	35µM*	-18%	2%	8%	?
Fc1cccc(NC(=S)NCc2cccnc2)c1	-5%	?	-23%	7.4µM*	-11%	-1%
O=C1c2ccccc2S(=O)(=O)N1CC(O)COc1ccc(Br)cc1 (stereo not drawn)	-9%	-1%	-7%	244%	-3%	-10%
COc1ccccc1NC(=O)C(C)Sc1nc2ccccc2c(=O)n1CC1CCCO1 (stereo not drawn)	-6%	0%	6%	?	10µM*	?
CC1=C(C#N)c2nc(N)c(C#N)c(C)c2/C1=C\c1ccc(-c2ccccc2C(=O)O)o1	-53%	25µM*	3%	?	3%	3%
O=C(CN1CCN(c2ccc(F)cc2)CC1)c1ccc2c(c1)OCO2	-24%	45µM*	-1%	-9%	6%	-1%
COc1ccccc1NC(=O)C1=C(C)Nc2nc3ccccc3n2C1c1cccc(Br)c1 (stereo not drawn)	/	8%	/	/	/	19%
O=C(CSc1nnc(-c2ccccn2)n1Cc1ccco1)c1ccccc1	14%	?	-2%	-20%	-1%	?
Cc1cccc(OCC(=O)N/N=C/C=C/c2ccco2)c1	-42%	40µM*	-26%	45%	15%	-14%
O=C(COc1ccc(F)cc1)Nc1nc(-c2ccccn2)cs1	-9%	-29%	3%	?	?	?
CC(C)c1ccc(S(=O)(=O)N2CCN(C(=O)n3ccnc3)CC2)cc1	-5%	-1%	-5%	5.2µM*	?	-2%
COc1ccc(C(C)=O)cc1COC(=O)c1ccc(S(=O)(=O)N(C)C)cc1	62%	2.5µM*	-4%	?	-27%	-6%
CCCCc1ccc(NC(=O)CSc2nnc(C)c(=O)n2N)cc1	83%	0%	0%	?	?	-1%
SMILES	AmpC inh no detg	Sm TGR block	SARS PLP yeast	Pf growth 96h	Pf growth 48h	AmpC detergent
N#CC[n+]1cc(-c2ccc(Cl)cc2)n2c1CCC2	-12%	0%	-9%	-8%	?	?
Cc1ccc(C(=O)Nc2cccc(C(=O)O)c2)cc1S(=O)(=O)N1CCOCC1	-4%	7%	-1%	/	244%	-8%
Cc1oc2c(CN3CCCC3)c(O)ccc2c(=O)c1Oc1ccccc1Br	2%	6%	1%	6%	1.7µM*	-2%
CC(C(=O)Nc1ccc2c(c1)OCO2)c1ccc([N+](=O)[O-])cc1 (stereo not drawn)	2%	-9%	0%	?	2.3µM*	12%
O=c1c2c3c(sc2ncn1Cc1ccc(F)cc1)CCC3	-23%	-9%	-2%	?	/	-2%
COc1cccc2sc(N(CCN(C)C)C(=O)c3ccc4c(c3)CCCC4)nc12	158%	-9%	14%	?	10µM*	-3%
O=C(CSc1nnc(-c2ccccc2)c(-c2ccccc2)n1)NCc1ccco1	-28%	40µM*	10%	-24%	10µM*	-5%
CCN(C(=O)c1c(C)oc2ncnc(N3CCCCC3)c12)c1cc(C)ccc1C	/	10%	/	/	/	0%
CCN(CC)S(=O)(=O)c1ccc2c(c1)c(=O)c(C(=O)N1CCN(c3cc(Cl)ccc3C)CC1)cn2C	/	8%	/	/	/	1%
CC(=O)c1c(C)[nH]c(C(=O)NNC(=O)c2ccc(C)cc2)c1C	-20%	/	-1%	/	/	/
COc1ccc(C2=NN(C(=O)CCC(=O)O)C(c3ccccc3OC)C2)cc1 (stereo not drawn)	-20%	-1%	1%	?	?	-3%
O=C(Nc1ccc(Cl)c(Cl)c1)Nc1nc(-c2ccccc2)cs1	-52%	-1%	0%	2.3µM*	?	?
COC(=O)c1nc(NC(=O)C(C)C)n[nH]1	-17%	18µM*	2%	5.9µM*	?	5%
CCOc1ccc(N2C(=O)CC(NCC#N)C2=O)cc1 (stereo not drawn)	-20%	2.8µM*	-23%	-18%	?	-10%
CSc1nnc(-c2ccc(C(F)(F)F)nc2C)o1	-4%	9%	-3%	40%	15%	4%
C=CCc1cccc2cc(-c3nc4ccc(C(=O)O)cc4[nH]3)c(=O)oc12	/	3%	/	/	/	13%
